Data reported in paper PMC4552634, “A New Set of Chemical Starting Points with Plasmodium falciparum Transmission-Blocking Potential for Antimalarial Drug Discovery” (PLoS ONE, 2015).
Like-named read-outs stand apart in the source and are kept apart here. Screen size: about 13,000 compounds; about 3,200 (25%) showed an effect of 50% or more. The list shows a part of the results.

Tested on: P. falciparum stage V gametocytes
Parameters: BacTiter-Glo ATP luminescence viability of purified stage V gametocytes in 384-well plates, per cent inhibition versus DMSO
Details: 48 h, 5 µM, inhibitor

For `FC(F)(F)c1ccc2c(NCCCNc3ccnc4cc(C(F)(F)F)ccc34)ccnc2c1` [TCMDC-137736], the “% Inhibition” value was 28.34%.
For `COCCCNC(=S)NN=C(C)c1ccccn1` [TCMDC-137907], the “% Inhibition” value was 93.04%.
`COc1ccc2ccc(F)c(CC(=O)N3CCOC(CNCc4cccc(-c5ccc(F)cc5)n4)C3)c2n1` (centres unmarked) [TCMDC-135026] was tested, and the “% Inhibition” value was -25.99%.
In the case of `COc1ccc(Nc2nc(C)cc(NCc3ccc(-c4c(C)noc4C)cc3)n2)cc1` [TCMDC-134024], the “% Inhibition” value is reported as -1.002%.
With `CCN(CCCN1CCCC1)c1cc(C)nc(Nc2ccc(Cl)cc2)n1` [TCMDC-137224] the “% Inhibition” value was 44.32%.
For `Fc1ccc2nc(-c3ccc(-c4ccc(CNCCN5CCNCC5)cc4)cc3)[nH]c2c1` [TCMDC-132866], the “% Inhibition” value was 95.81%.
With `COc1ccc2nccc([C@@H](O)CN3CCC(NC(=O)COc4nc(SCc5ccc(F)cc5)nc5c4CCC5)CC3)c2c1` [TCMDC-141132] the “% Inhibition” value was -0.4192%.
`NC1=Nc2ccc(Cl)cc2C1(O)c1ccccc1` (stereo not drawn) [TCMDC-123492] was tested, and the “% Inhibition” value was 3.06%.
With `Cc1cc(NCCCCCCN)nc(Nc2ccc(Cl)cc2)n1` [TCMDC-138191] the “% Inhibition” value was 54.5%.
In the case of `CN1CCN(Cc2ccc(-c3cc4c(Nc5ccc(OCc6cccc(F)c6)c(Cl)c5)ncnc4s3)[nH]2)CC1` [TCMDC-135458], the “% Inhibition” value is reported as -90.63%.
In the case of `CC(C)(C)c1ccc(CN(C[C@@H](O)CNS(=O)(=O)c2cc(Cl)cc(Cl)c2)C(C)(C)C)cc1` [TCMDC-135386], the “% Inhibition” value is reported as -63.29%.
With `CO/C(=C\C=C\c1cc2cc(Cl)c(Cl)cc2[nH]1)C(=O)NC1CCN(CCNc2ccccc2)CC1` [TCMDC-139535] the “% Inhibition” value was -22.32%.
With `CN1CCN(Cc2cccc(-c3ccc4c(Nc5cc(O)c(Cl)cc5F)ccnc4c3)c2)CC1` [TCMDC-138430] the “% Inhibition” value was 33.23%.
`Cc1cc(CN2CC[C@H](NC(=O)c3ccc(Cl)c(Cl)c3)C2)ccc1OCCN1CCNCC1` [TCMDC-140280] was tested, and the “% Inhibition” value was 58.57%.
In the case of `CCCN(CCC)C(=O)c1cc(C(=O)N[C@@H](Cc2ccccc2)[C@H](O)CNCc2cccc(OC)c2)cc(N2CCCCS2(=O)=O)c1` [TCMDC-138893], the “% Inhibition” value is reported as -16.98%.
With `COc1ccc2nccc(N3CCN(CCNCc4ccc5c(n4)NC(=O)CO5)CC3)c2c1.Cl` [TCMDC-141961] the “% Inhibition” value was 30.82%.
`COc1ccc(CCNCc2ccc3nc(N)c(C)cc3c2)cc1` [TCMDC-138098] was tested, and the “% Inhibition” value was 30.17%.
In the case of `COc1ccc(CNC2CCN(C)CC2)cc1-c1ccc(S(=O)(=O)NC2CCC2)s1` [TCMDC-132254], the “% Inhibition” value is reported as 75.62%.
For `Cc1ccc(S(=O)(=O)N2CCN(C(=O)c3cc(-c4ccccc4)n[nH]3)CC2)cc1` [TCMDC-124401], the “% Inhibition” value was -51.82%.
With `CCOC(=O)CC[C@@H](NC(=O)c1ccc(NCc2ccc3ccc4nc(C)[nH]c(=O)c4c3c2)cc1F)C(=O)N[C@@H](Cc1c[nH]c2ccccc12)C(=O)OCC` [TCMDC-137320] the “% Inhibition” value was 27.07%.
With `Nc1nc(-c2ccc3c(Nc4ccc(F)c(Cl)c4)ccnc3c2)cs1` [TCMDC-138353] the “% Inhibition” value was 24.85%.
In the case of `FC(F)(F)COc1ccc2ccccc2c1CNCCCCCCNCc1c(OCC(F)(F)F)ccc2ccccc12` [TCMDC-137816], the “% Inhibition” value is reported as 113.4%.
With `Cc1cc(N2CCN(CC3CCN(C)CC3)CC2)nc(Nc2ccc(Br)cc2)n1` [TCMDC-137016] the “% Inhibition” value was 54.5%.
`COc1ccc(CC(Cc2ccc(OC)cc2)NCC(O)c2cccc(Cl)c2)cc1` (centres unmarked) [TCMDC-131543] was tested, and the “% Inhibition” value was 12.1%.
For `C=CCn1c(SCc2c(C)noc2C)nc2scc(-c3cccs3)c2c1=O` [TCMDC-125027], the “% Inhibition” value was -8.905%.
With `CC(C)COc1ccc(Cl)cc1Cc1ccc(-c2nc3ccc(Br)cc3[nH]2)o1` [TCMDC-136705] the “% Inhibition” value was 53.1%.
For `O=C(/C=C/c1ccc(C(F)(F)F)cc1)NC1CCC(CN2CCC(c3c[nH]c4ccccc34)CC2)CC1` (centres unmarked) [TCMDC-139758], the “% Inhibition” value (% Inhibition) was 96.79%.
With `c1csc(-c2nc(N3CCCC3)ncc2-c2ccsc2)n1` [TCMDC-125373] the “% Inhibition” value was 23.84%.
In the case of `COc1cccc(Nc2nc(Nc3cccc(C#N)c3)cc(C(F)(F)F)n2)c1` [TCMDC-133462], the “% Inhibition” value is reported as -24.01%.
`CC1CC(C)CN(CCCNc2ccc(C(=O)Nc3ccc(C(F)(F)F)cc3)cc2[N+](=O)[O-])C1` (centres unmarked) [TCMDC-125680] was tested, and the “% Inhibition” value was 38.66%.
In the case of `Cc1cnc(CN(Cc2ccc(-c3ccc(CNCCc4ccc(S(C)(=O)=O)cc4)cn3)cc2)C(=O)c2nn(-c3ccccc3)nc2C)cn1` [TCMDC-141522], the “% Inhibition” value is reported as -18.48%.
For `O=C(/C=C/c1ccc(C(F)(F)F)cc1)NC1CCC(CN2CCC(c3c[nH]c4ccccc34)CC2)CC1` (centres unmarked) [TCMDC-139768], the “% Inhibition” value (% Inhibition) was 87.3%.
With `O=C(NC1CCN(Cc2ccc(O)cc2)CC1)c1ccc(Cl)c(Cl)c1` [TCMDC-141735] the “% Inhibition” value was 18.11%.
For `CCCc1c(C(=O)Nc2ccc3c(c2)CCN(C2CCC2)CC3)cnn1-c1ccc(Cl)cc1` [TCMDC-136081], the “% Inhibition” value was 40.23%.
`O=C(Nc1ccc(OC2CCN(Cc3ccco3)CC2)c(Cl)c1)c1ccc2ncccc2c1` [TCMDC-133984] was tested, and the “% Inhibition” value was 86.08%.
